In the library only some 19% were active in any assay of this set; here they are far more common.
VP16 counter – Gal4-VP16 reporter inhibition counter-screen; AID 2546; 3.5% of 310,000 active; Drosophila S2 Gal4-VP16 UAS-luciferase, luminescence, 20 h; Potency, µM (titrated, usually from 53.6 µM), for inactives: at the highest dose activity, negative = inhibition, hits mostly inhibitors;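 further: Gal4-VP16 expression switched on by copper sulfate through the metallothionein promoter; nearly all actives have a fitted effect of over 50% in size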
DT40 TDP1 no CPT – qHTS for Inhibitors of human tyrosyl-DNA phosphodiesterase 1 (TDP1): qHTS in cells in absence of CPT; DT40 Tdp1-/- hTDP1 cells, no CPT, ATP luminescence, 48 h; Potency, µM (highest dose often 46.2 µM), inactives show at the top dose activity change, negative = growth inhibition, hits mostly inhibitors; 15% of 420,000 active; further: nearly all actives have a fitted effect of over 55% in size
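Luminescent ATP content (CellTiter-Glo) served as the growth readout. Knockout chicken DT40 cells expressing human TDP1 were exposed to compounds without camptothecin for a minimum 48 hr at 37 °C.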
TDP1 inh – TDP1 (human) enzyme inhibition; recombinant TDP1, AlphaScreen DNA substrate cleavage; Potency, µM (highest dose often 130 µM), inactives show top-dose activity change, negative = inhibition, usual class: inhibitors; 0.28% of 350,000 active; AID 485290; further: nearly all actives have a fitted effect of over 40% in size
Target sequence (Q9NUW8 whole entry, looked up): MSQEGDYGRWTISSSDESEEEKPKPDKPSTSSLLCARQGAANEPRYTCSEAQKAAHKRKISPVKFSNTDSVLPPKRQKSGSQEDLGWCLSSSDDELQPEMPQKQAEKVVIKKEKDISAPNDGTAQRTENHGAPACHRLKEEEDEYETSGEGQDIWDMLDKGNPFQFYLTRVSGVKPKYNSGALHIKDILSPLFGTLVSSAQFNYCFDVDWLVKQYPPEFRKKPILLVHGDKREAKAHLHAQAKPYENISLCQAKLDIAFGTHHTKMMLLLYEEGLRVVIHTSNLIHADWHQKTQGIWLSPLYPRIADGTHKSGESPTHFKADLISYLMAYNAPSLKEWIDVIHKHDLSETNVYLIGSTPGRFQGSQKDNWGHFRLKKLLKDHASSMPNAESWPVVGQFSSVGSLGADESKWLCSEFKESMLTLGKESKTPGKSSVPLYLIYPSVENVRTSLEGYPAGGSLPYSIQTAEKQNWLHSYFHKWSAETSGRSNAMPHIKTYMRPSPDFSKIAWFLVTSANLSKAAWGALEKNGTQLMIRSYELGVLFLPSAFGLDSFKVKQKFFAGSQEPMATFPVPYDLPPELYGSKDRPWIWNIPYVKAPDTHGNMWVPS
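Tdp1 1 nM final; 15 min RT w/ cpd; substrate 15 nM, 5 min; beads 10 ug/ml, 10 min; AlphaScreen read. Neg ctrl: no enzyme.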
DT40 TDP1 CPT – growth inhibition of DT40 Tdp1-/-;hTDP1 cells with camptothecin (screen for TDP1 inhibitors) | 12% of 420,000 active | chicken DT40 Tdp1-/-;hTDP1 cells + 20 nM CPT, ATP luminescence, 48 h | Potency, µM (highest dose often 46.2 µM), inactives show at the highest dose activity change, negative = growth inhibition, hits mostly inhibitors; further: nearly all actives have a fitted effect of over 55% in size
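Chicken DT40 Tdp1-/- cells stably complemented with human TDP1 were seeded at 400 cells/well in medium containing 20 nM camptothecin, exposed to pin-transferred compounds, and grown at 37 °C for at least 48 hr. Viability was read as ATP luminescence.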
RORg inh – blocks mouse ROR gamma transcriptional activity. P51450. Drosophila S2 Gal4-RORgamma UAS-luciferase reporter, 20 h. Potency, µM (top dose mostly 53.6 µM), inactives show at the highest dose activity change, negative = inhibition, usual class: inhibitors. 5.4% of 310,000 active; further: nearly all actives have a fitted effect of over 60% in size
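Drosophila Schneider cells stably carrying a metallothionein-driven Gal4 DBD–ROR gamma fusion and a UAS-Photinus luciferase reporter were exposed to compound for 1 hr, then induced with copper sulfate (700 uM final) for 20 hr at ambient temperature before luminescence reading.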
The depositor's hits bear a star; [ ] = dose if it differs, or a comment. The call rests on the fitted dose curve; in most records, active means well fitted curve in the direction sought with a large enough effect; inconclusive means small, poorly fitted or top-dose-only effect, or another doubt; inactive means no such curve, though single readings can be large; an effect the other way counts as inactive or inconclusive. On the % scale 0 is the no-effect control and ±100 the full control effect; potency means the concentration at half of the fitted maximal effect.

`Cc1cc(Cl)ccc1NC(=S)NCCCO` gave VP16 counter -2%, DT40 TDP1 no CPT 3%, TDP1 inh 2%, DT40 TDP1 CPT -16% and RORg inh 7%.
`COc1ccc(/C=C/C(=O)Nc2c(C)nn(C)c2C)cc1COc1ccc(Cl)cc1Br` gave VP16 counter -16%, DT40 TDP1 no CPT inconclusive, TDP1 inh 0%, DT40 TDP1 CPT 18µM* and RORg inh inconclusive.
`Cn1nc(C(F)(F)F)c(-c2ccc(F)cc2)c1NC(=O)Nc1ccc(F)cc1` gave VP16 counter 1%, DT40 TDP1 no CPT 15µM*, TDP1 inh 4%, DT40 TDP1 CPT 16µM* and RORg inh inconclusive.
`CCOC(=O)c1nn(-c2ccccc2C)c(=O)c2c(N)scc12` gave VP16 counter -14%, DT40 TDP1 no CPT inconclusive, TDP1 inh -5%, DT40 TDP1 CPT inconclusive and RORg inh -4%.
C/C(Cn1nnc([N+](=O)[O-])n1)=N\NC(=O)c1ccc(O)cc1O was read as VP16 counter 2.8µM*, DT40 TDP1 no CPT inconclusive, TDP1 inh 8%, DT40 TDP1 CPT inconclusive and RORg inh 0.5µM*.
Cc1ccc(S(=O)(=O)NCCc2csc(-c3ccc(Cl)cc3)n2)cc1 was read as DT40 TDP1 no CPT 12µM*, TDP1 inh 1% and DT40 TDP1 CPT 12µM*.
`CC(C(=O)Nc1cccc([N+](=O)[O-])c1)N1CCN(C/C=C/c2ccccc2)CC1` (configuration not stated) gave VP16 counter 7%, DT40 TDP1 no CPT inconclusive, TDP1 inh -3%, DT40 TDP1 CPT inconclusive and RORg inh 16%.
`COc1ccc(/C=C/C(=O)O)cc1S(=O)(=O)Nc1ccc2c(c1)OCO2` gave VP16 counter 4%, DT40 TDP1 no CPT 23%, DT40 TDP1 CPT -2% and RORg inh 8%.
For COc1cccc(Cn2c(=O)c(-c3ccc(F)cc3)nc3cnc(N4CCNCC4)nc32)c1 the results were VP16 counter -20%, DT40 TDP1 no CPT 23µM*, DT40 TDP1 CPT 13µM* and RORg inh -10%.
Screening CCCOc1ccc(-c2csc3nc[nH]c(=O)c23)cc1 returned VP16 counter -7%, DT40 TDP1 no CPT inconclusive, TDP1 inh 1%, DT40 TDP1 CPT inconclusive and RORg inh inconclusive.
`Cc1ccc(C)c(-n2c(-c3ccc4c(c3)OCO4)n[nH]c2=S)c1` gave VP16 counter 0%, DT40 TDP1 no CPT -5%, TDP1 inh 6%, DT40 TDP1 CPT 13% and RORg inh 7%.
CCOc1ccc(S(=O)(=O)N2CCC(C(=O)N3CCc4ccccc4C3)CC2)cc1 was read as VP16 counter -8%, DT40 TDP1 no CPT 15µM*, TDP1 inh 3%[56.1 µM], DT40 TDP1 CPT inconclusive and RORg inh 42%.
Screening CCc1nc2c(cnn2-c2ccc(F)cc2)c(=O)n1-c1ccc(N2CCC(C)CC2)cc1 returned VP16 counter inconclusive, DT40 TDP1 no CPT 15µM*, TDP1 inh 5%, DT40 TDP1 CPT 16µM* and RORg inh 5%.
`COc1cc2c(cc1OC)C(COc1ccc3c(C)cc(=O)oc3c1)N(C(=O)c1cccc(C)c1)CC2` (configuration not stated) gave DT40 TDP1 no CPT 6.5µM*, TDP1 inh -3% and DT40 TDP1 CPT inconclusive.
Screening CCOc1ccc(C2=Nn3c(nnc3-c3ccccn3)SC2)cc1 returned VP16 counter -11%, DT40 TDP1 no CPT -19%, TDP1 inh 6%, DT40 TDP1 CPT -7% and RORg inh 39%.
Screening Cc1c(C(=O)c2ccc(F)cc2)c2ccccn2c1CCc1ccccn1 returned VP16 counter 28%, DT40 TDP1 no CPT inconclusive, TDP1 inh 0%, DT40 TDP1 CPT inconclusive and RORg inh 16%.
Screening O=C(c1ccc(F)cc1F)N(Cc1ccccn1)Cc1ccco1 returned VP16 counter -8%, DT40 TDP1 no CPT 3%, TDP1 inh -3%, DT40 TDP1 CPT -22% and RORg inh 10%.
Screening COc1ccc(C2c3c(oc4ccccc4c3=O)C(=O)N2CCCN2CCOCC2)cc1 (configuration not stated) returned DT40 TDP1 no CPT 23µM* and DT40 TDP1 CPT inconclusive.
For CCN(CC)c1ccc(N=C2C=CC(=O)C=C2NC(C)=O)cc1 the results were DT40 TDP1 no CPT 2.9µM* and DT40 TDP1 CPT 5.2µM*.
For O=C(CCS(=O)(=O)c1ccccc1)Nc1cccc(-c2nc3ccccc3s2)c1 the results were VP16 counter -28%, DT40 TDP1 no CPT 18µM*, TDP1 inh -2%, DT40 TDP1 CPT inconclusive and RORg inh inconclusive.
`O=C(NCc1ccc(F)cc1)C(c1ccccc1)c1ccccc1` gave VP16 counter -3%, DT40 TDP1 no CPT 7%, DT40 TDP1 CPT -18% and RORg inh -23%.
COc1ccc2c(-c3ccccc3)cc(=S)[nH]c2c1 was read as VP16 counter inconclusive, DT40 TDP1 no CPT -37%, DT40 TDP1 CPT -7% and RORg inh 1µM*.
CC1(C)OC2OC3C(CN)OC(c4ccccc4)OC3C2O1 (configuration not stated) was read as DT40 TDP1 no CPT -2% and DT40 TDP1 CPT -13%.
`CCc1ccc(C=C2SC(=S)N(CCCC(=O)Nc3ccc(C(=O)O)cc3)C2=O)cc1` gave DT40 TDP1 no CPT 18µM* and DT40 TDP1 CPT inconclusive.
Screening Cc1ccc2nc(/C(C#N)=C/c3ccc(-c4ccccc4C(=O)O)o3)[nH]c2c1 returned VP16 counter -5%, DT40 TDP1 no CPT 4%, DT40 TDP1 CPT -2% and RORg inh -22%.
`Cc1[nH]cnc1C(=O)N/N=C/c1c(Cl)cccc1Cl` gave VP16 counter -6%, DT40 TDP1 no CPT inconclusive, DT40 TDP1 CPT inconclusive and RORg inh -20%.
COc1cc2nc(SCC(=O)Nc3c(C)cc(C)cc3C)n3nc(CCn4c(C)nc5ccccc54)nc3c2cc1OC was read as DT40 TDP1 no CPT -24%, TDP1 inh 5% and DT40 TDP1 CPT inconclusive.
For O=C(CN1CCCCC1)NNc1nc(-c2ccccc2)c2cc(Cl)ccc2n1 the results were VP16 counter 4µM*, DT40 TDP1 no CPT inconclusive, TDP1 inh 2%, DT40 TDP1 CPT inconclusive and RORg inh 5µM*.
Screening O=C(Cc1ccccc1F)Nc1cccc(S(=O)(=O)N2CCCCC2)c1 returned DT40 TDP1 no CPT 21µM* and DT40 TDP1 CPT inconclusive.
